Test results reported in PubChem BioAssay (Tox21).
Results filed as inconclusive are left out. Active and inactive are the calls of the source. Calls follow the shape of the dose curve; as a rule, active = well fitted curve in the direction sought with a large enough effect in the repeat runs; inconclusive = weak or mixed curves; inactive = no such curve, though single readings can be large; an effect the other way counts as inactive or inconclusive.

How the values were obtained:
[1] = qHTS assay to identify small molecule agonists of the RXR signaling pathway - cell viability counter screen (AID 1159529);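 also: HEK 293T cells carrying an RXR-alpha UAS beta-lactamase reporter; series mostly up to about 77 µM; nearly all actives have a fitted effect of over 50% in size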
Outline: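 Counter screen: CellTiter-Glo luminescence. Cells: RXR-alpha-UAS-bla HEK 293T. Medium: 2% charcoal-stripped FBS. Treatment: 16 h, 37 C. Reagent incubation: 30 min, RT.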

[2] = qHTS assay to identify small molecule antagonists of the retinoid acid receptor (RAR) signaling pathway - cell viability counter screen (AID 1159551); also: nearly all actives have a fitted effect of over 35% in size
Outline: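 Cytotoxicity counter screen: ATP content quantified by CellTiter-Glo luminescence in C3RL4 cells treated 6 hr at 37 C with compound and retinol (1 uM final). Cells plated at 1,000/well and cultured overnight before dosing.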

[3] = qHTS assay to identify small molecule agonists of the retinoic acid receptor (RAR) signaling pathway (AID 1159553)
Outline: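 Luminescence was measured 30 min after luciferase reagent addition at room temperature. Before that, C3RL4 reporter cells (1,000 per well, plated overnight) were treated with compound for 6 hr at 37 C and 5% CO2.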

Measured: Potency

C[N+]1(C)CCC(OC(=O)C(O)(c2ccccc2)C2CCCC2)C1 (stereo not drawn)
inactive: all assays above

O=[N+]([O-])c1ccc2[nH]ncc2c1
inactive: all assays above

O=C(O)C(S)C(S)C(=O)O (stereo not drawn)
inactive: all assays above

CCCCCCCC/C=C\CCCCCCCC(=O)OCC
inactive: all assays above

CCOC(=O)C(=O)CCc1ccccc1
inactive: all assays above

C#Cc1cccc(Nc2ncnc3cc(OCCOC)c(OCCOC)cc23)c1
inactive: all assays above

CCCCOC(=O)CCCCCCCC(=O)OCCCC
inactive: all assays above

CCCCC1=NC2(CCCC2)C(=O)N1Cc1ccc(-c2ccccc2-c2nn[nH]n2)cc1
inactive: all assays above

O=C1OC(CN2CCOCC2)CN1/N=C/c1ccc([N+](=O)[O-])o1 (stereo not drawn)
inactive: all assays above

Nc1ccc([N+](=O)[O-])c(C(F)(F)F)c1
inactive: all assays above

CCCCCCc1ccc(-c2ccc(C#N)cc2)cc1
inactive: all assays above

Cc1c(N)cccc1[N+](=O)[O-]
inactive: all assays above

CCOC(=O)COC(=O)c1cc(Oc2ccc(C(F)(F)F)cc2Cl)ccc1[N+](=O)[O-]
inactive: all assays above

COc1ccc2cccc(CCNC(C)=O)c2c1
inactive: all assays above

O=C1OC(=O)C2C3C=CC(C3)C12 (stereo not drawn)
inactive: all assays above

CC[N+](C)(CC)CCOC(=O)C(O)(c1ccccc1)C1CCCCC1 (stereo not drawn)
inactive: all assays above
